PubChem BioAssay (Tox21)
Records with an inconclusive call do not appear. Where a call stands in place of a potency, no number is given. Unmarked numbers belong to inactive results. The source made the active and inactive calls. The call rests on the fitted dose curve.

What follows are compounds tested against Muscarinic acetylcholine receptor M1 (Homo sapiens) (UniProt P11229) (assay: Cholinergic receptor muscarinic 1 (CHRM1) small molecule antagonists, cell-based qHTS assay (AID 1963588; further: nearly all actives have a fitted effect of over 40% in size)). Settings: CHRM1-CHO antagonist mode, calcium flux fluorescence; series mostly up to 61.5 µM.
Sequence of Muscarinic acetylcholine receptor M1 (Homo sapiens) (P11229 whole entry, looked up): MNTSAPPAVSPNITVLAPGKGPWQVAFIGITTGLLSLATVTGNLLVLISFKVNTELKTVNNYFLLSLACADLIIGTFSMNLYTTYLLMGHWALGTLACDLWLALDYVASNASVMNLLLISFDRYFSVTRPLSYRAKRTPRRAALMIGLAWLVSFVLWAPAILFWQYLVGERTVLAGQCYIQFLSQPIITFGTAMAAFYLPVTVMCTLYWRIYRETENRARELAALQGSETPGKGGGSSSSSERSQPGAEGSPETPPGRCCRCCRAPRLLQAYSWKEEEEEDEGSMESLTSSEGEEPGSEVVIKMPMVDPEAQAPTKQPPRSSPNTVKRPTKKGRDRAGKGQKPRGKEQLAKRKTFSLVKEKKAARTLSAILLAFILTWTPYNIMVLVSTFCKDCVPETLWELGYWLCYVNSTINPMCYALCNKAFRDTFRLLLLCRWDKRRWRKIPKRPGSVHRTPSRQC
Excerpt: National Center for Advancing Translational Sciences [NCATS]
Division of Preclinical Innovation [DPI]
U.S. Environmental Protection Agency [EPA]
National Institutes of Environmental Health Sciences [NIEHS]
National Toxicology Program [NTP]
U.S. Food and Drug Administration [FDA]
The CHRM1 is a muscarinic receptor. This receptor plays a crucial role in learning and memory processes and has long been identified as a promising therapeutic target for the improvement of cognitive decline in Alzheimer's disease (AD). The CHRM1-CHO cell line stably expressing human muscarinic acetylcholine receptor M1 (CHRM1) can be used for screening agonists and antagonists of interactions between CHRM1 and its ligands. The CHRM1-CHO Calcium Flux Assay is a homogeneous fluorescence-based assay for detecting the intracellular calcium level using FDSS kinetic plate reader system.
Tox21 Assay Protocol Summary:
CHRM1-CHO cells were dispensed at 1000 cells/3uL/well in 1536-well black-clear bottom plates using a Multidrop Dispenser. After the assay plates were incubated at a 37 C/5% CO2 incubator for 18 h, 3 uL of Dye Loading Buffer was transferred to the assay plate by a Flying Reagent Dispenser. The assay plates were incubated at 37 C for 1h. For antagonist mode, 23 nL of compounds dissolved in DMSO, positive controls or DMSO only was transferred to the assay plate by a pin tool. After 5 min incubation at room temperature, 1.5 uL of acetylcholine at 50nM was added to each well. The fluorescence intensity in the plates was measured using FDSS 7000EX kinetic plate reader for 3 min at 1 sec intervals. Each test compound was measured at 15 concentrations in three independent runs.
Potency means the concentration at half of the fitted maximal effect.

**Q.** How did the Potency turn out when `Cc1cccc(C)c1C` was run?
**A.** inactive

**Q.** `Cc1cccc(C)c1NC(=O)c1ccc(N)cc1` was tested. Which Potency did it give?
**A.** inactive

**Q.** How did the Potency turn out when `Nc1cc(C(=O)O)ccc1Cl` was run?
**A.** inactive

**Q.** With `CO[Si](CCC1CCC2OC2C1)(OC)OC` (stereo not given) as the compound, how does the Potency read?
**A.** inactive

**Q.** For `CCCOC(=O)c1ccc(C(=O)OCCC)nc1`, which Potency is on record?
**A.** inactive

**Q.** For `CC1(C)S[C@@H]2[C@H](NC(=O)C(c3ccccc3)S(=O)(=O)O)C(=O)N2[C@H]1C(=O)O` (stereo not given in full), which Potency is on record?
**A.** inactive

**Q.** For `C=C(C)c1ccccc1`, which Potency is on record?
**A.** inactive

**Q.** How did the Potency turn out when `COC(=O)CCCCC(CCSS/C(CCO)=C(\C)N(C=O)Cc1cnc(C)nc1N)SC(C)=O` (stereo not given) was run?
**A.** inactive

**Q.** Which Potency does the source give for `O=C1c2ccccc2C(=O)C1c1ccc(Br)cc1` here?
**A.** inactive

**Q.** Which Potency does the source give for `CN1CCCCC1CCN1c2ccccc2Sc2ccc(S(C)=O)cc21` (stereo not given) here?
**A.** 0.0103 µM (active)

**Q.** Which Potency does the source give for `CC1=NC(C)OC1C` (stereo not given) here?
**A.** inactive

**Q.** How did the Potency turn out when `CC(C)=CC(=O)O` was run?
**A.** inactive

**Q.** `Nc1cc(C(=O)O)c(O)c(S(=O)(=O)O)c1` was tested. Which Potency did it give?
**A.** inactive

**Q.** With `CCCCCCCC[Si](OCC)(OCC)OCC` as the compound, how does the Potency read?
**A.** inactive

**Q.** For `O=C1Nc2cc(Cl)ccc2Oc2ccccc21`, which Potency is on record?
**A.** inactive

**Q.** For `CCN(CC)CC(=O)Nc1c(C)cccc1C(=O)OC`, which Potency is on record?
**A.** inactive

**Q.** `COc1ccc(CCC(=O)c2c(O)cc(O[C@@H]3O[C@H](CO)[C@@H](O)[C@H](O)[C@H]3O[C@@H]3O[C@@H](C)[C@H](O)[C@@H](O)[C@H]3O)cc2O)cc1O` was tested. Which Potency did it give?
**A.** inactive

**Q.** How did the Potency turn out when `SC1CCCCC1` was run?
**A.** inactive

**Q.** Which Potency does the source give for `CCCCC/C=C\CCC=O` here?
**A.** inactive

**Q.** With `CC(C)C[C@@H]1[C@H](c2ccccc2)OC(=O)N1CCCN1CCCCCC1` as the compound, how does the Potency read?
**A.** inactive

**Q.** How did the Potency turn out when `COc1ccc(CN2CCN(C(c3ccc(F)cc3)c3ccc(F)cc3)CC2)c(OC)c1OC` was run?
**A.** 2.59 µM (active)

**Q.** `N#CCC(=O)NN` was tested. Which Potency did it give?
**A.** inactive

**Q.** Which Potency does the source give for `CCC(CC)C(=O)O` here?
**A.** inactive

**Q.** How did the Potency turn out when `C=CCCCCCCCCC(=O)OCC` was run?
**A.** inactive

**Q.** With `Cc1ccc2sc3cccc(C)c3c2c1` as the compound, how does the Potency read?
**A.** inactive

**Q.** Which Potency does the source give for `CCC1CCC(CCC(=O)O)C1` (stereo not given) here?
**A.** inactive

**Q.** How did the Potency turn out when `Nc1ncnc2c1ncn2[C@H]1CC[C@@H](CO)O1` was run?
**A.** inactive

**Q.** How did the Potency turn out when `CCc1cc(S(=O)(=O)O)c2cc(C(C)C)cccc1-2` was run?
**A.** inactive

**Q.** For `Cc1cccc([N+](=O)[O-])c1C(=O)O`, which Potency is on record?
**A.** inactive

**Q.** With `CCCCc1ccc2c(n1)[C@@H](c1ccc(OC)cc1C[C@H](C)C(=O)O)[C@H](C(=O)O)[C@H]2c1ccc2c(c1)OCO2` as the compound, how does the Potency read?
**A.** inactive

**Q.** `O=CN1CCCCC1` was tested. Which Potency did it give?
**A.** inactive

**Q.** For `O=S(O)O`, which activity, negative = inhibition is on record?
**A.** 27.3% [at 12.6 µM]

**Q.** Which Potency does the source give for `CCCCCCCCCCCl` here?
**A.** inactive

**Q.** `N#Cc1ccc(CC(=O)c2cccc(C(F)(F)F)c2)cc1` was tested. Which Potency did it give?
**A.** inactive

**Q.** With `CC(C)C[C@H](NC(=O)[C@H](CCc1ccccc1)NC(=O)CN1CCOCC1)C(=O)N[C@@H](Cc1ccccc1)C(=O)N[C@@H](CC(C)C)C(=O)[C@@]1(C)CO1` as the compound, how does the Potency read?
**A.** inactive

**Q.** Which activity, negative = inhibition does the source give for `O=C(O)c1ccc2c(c1)nc(C(=O)NC1CCN(C3CC3)CC1)n2Cc1cc(-c2ccc(Cl)s2)on1` here?
**A.** -5% [at 12.6 µM]

**Q.** Which Potency does the source give for `COc1ccc(OC(=O)N(CC(=O)O)Cc2ccc(OCCc3nc(-c4ccccc4)oc3C)cc2)cc1` here?
**A.** inactive

**Q.** Which Potency does the source give for `O=C1OC(=O)C2CCCCC12` (stereo not given) here?
**A.** inactive

**Q.** Which Potency does the source give for `Oc1cccc2[nH]ccc12` here?
**A.** inactive

**Q.** `CC(O)CN(CCCN(C)C)CCCN(C)C` (stereo not given) was tested. Which Potency did it give?
**A.** inactive
